The full list was thinned out, with hits kept by preference.
BL2 CD40 inh = CD40 pathway inhibition in BL2 cells; BL2 NF-kB luciferase reporter, CD40L-induced, 4 h; inhibition, % at 10 µM; 0.94% of 83,000 active; AID 1053188;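 active = mean inhibition of at least 50% with a set share of replicates also reaching that level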;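 note: 0% = neutral control wells and 100% = IKK inhibitor VII at 50 µM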
* marks the source's active call; other numbers are inactive results; [ ] = dose if it differs, or a comment.

SMILES	BL2 CD40 inh
C[C@H]1CN(C)C(=O)c2cc(NS(C)(=O)=O)ccc2O[C@H]1CN(C)C	7
CC(C)NC[C@H]1[C@@H](c2ccc(C3=CCCC3)cc2)[C@@H](CO)N1C(=O)CC1CC1	4
CO[C@@H]1CN(C)C(=O)c2ccc(N)cc2OC[C@@H](C)NC[C@H]1C	-14[25 µM]
COc1ccc2c3c(n(C)c2c1)[C@@H](CO)N(C(=O)C1CC1)CC31CCN(C(=O)C2CCOCC2)CC1	0
O=C(NCC(F)(F)F)[C@H]1[C@H](CO)[C@H]2Cn3c(ccc(-c4cccnc4)c3=O)[C@@H]1N2Cc1ccccc1	-13[25 µM]
C[C@@H]1CN([C@@H](C)CO)C(=O)c2cccc(NC(=O)C3CCOCC3)c2O[C@H]1CN(C)Cc1ccncc1	-7[25 µM]
CN1[C@H](C(=O)NC2Cc3ccccc3C2)[C@@H](CO)[C@@H]2Cn3c(ccc(-c4cccnc4)c3=O)[C@@H]21	8[25 µM]
COc1cccc(C(=O)Nc2ccc3c(c2)OC[C@H](C)N(C(=O)C2CCCC2)C[C@H](C)[C@@H](OC)CN(C)C3=O)c1	-4
Cc1ccnc(NC(=O)c2ccc3c(c2)C(=O)N(CC2CCCO2)C3=O)c1 (stereo not drawn)	-73
COc1ccc2c3c(n(C)c2c1)[C@H](CO)N(C(=O)Nc1ccc(F)cc1)CC31CCN(C(=O)Nc2c(C)noc2C)CC1	19[25 µM]
c1ccc2nc(-c3nc4ccccc4[nH]3)ccc2c1	78*
COc1ccc(S(=O)(=O)N2CC3(CN(C(=O)CN(C)C)[C@H](CO)c4c3c3ccc(OC)cc3n4C)C2)cc1	7[25 µM]
CC1CNCCN1S(=O)(=O)c1cccc2cnccc12 (stereo not drawn)	32*
Cc1ccccc1C(=O)N1CCC(C(=O)Nc2nccs2)CC1	-13
Cc1noc(C)c1S(=O)(=O)N(C)C[C@H]1OCc2ccccc2-c2c(n(C)c3ccccc23)C(=O)N([C@H](C)CO)C[C@H]1C	51*[25 µM]
CCOC(=O)C1CCN(C(=O)c2cccs2)CC1	9
COc1ccc(OCC(=O)OCC(=O)NCc2ccco2)cc1	9
Cc1ccc(/C=C2/CNC/C(=C\c3ccc(C)cc3)C2=O)cc1	65*[25 µM]
Cc1ccc(S(=O)(=O)NCC(=O)OCc2cc(=O)oc3cc(C)ccc23)cc1	-6
O=C(NCc1ccccn1)C1CCCN(S(=O)(=O)c2ccccc2)C1 (stereo not drawn)	26*
Cc1ccc2oc(-c3cccc(NC(=O)C4CCCO4)c3)nc2c1 (stereo not drawn)	-27
N#C[C@H]1[C@H](c2ccc(-c3cncnc3)cc2)[C@H](CO)N1C(=O)CN1CCOCC1	-18[25 µM]
COCC(=O)N1C[C@@H]2[C@H](c3ccccc31)[C@@H](CO)N2C(=O)c1ccccc1F	1[25 µM]
CCCCNC(=O)C1(C)CCN1C(=O)c1ccc(C)c(F)c1 (stereo not drawn)	3
CCCNC(=O)[C@H]1[C@H](CO)[C@H]2Cn3c(ccc(-c4ccc(OC)cc4)c3=O)[C@@H]1N2CC	5[25 µM]
SMILES	BL2 CD40 inh
Cc1ccccc1S(=O)(=O)N1CC[C@@H]2[C@H]1c1cc(-c3ccc(C#N)cc3)ccc1N(C)[C@H]2CO	8[25 µM]
O=C(NC1CCCC1)c1nc2c(nnn2Cc2cccc(Cl)c2)c(=O)[nH]1	22
CCN1[C@@H]2c3ccc(-c4ccccc4F)c(=O)n3C[C@H]1[C@H](CO)[C@H]2C(=O)N1CCCCC1	-12[25 µM]
Cc1ccc(-c2nnc(-c3ccc4c(c3)OCO4)o2)cc1	-65
CN1c2ccc(-c3cccc(F)c3)cc2[C@H]2[C@H](CCN2C(=O)C2CC2)[C@H]1CO	53*
CN(C)C(=O)C[C@@H]1CC[C@H]2[C@@H](COc3ccc(NC(=O)C4CCCC4)cc3C(=O)N2C)O1	4
O=C(CC(F)(F)F)N1C[C@H]2[C@@H](c3ccccc31)[C@H](CO)N2C(=O)CN1CCOCC1	-11[25 µM]
O=C(Nc1nc2ccc(F)cc2s1)C1CC(=O)N(c2ccc3c(c2)OCCO3)C1 (stereo not drawn)	28
COc1ccc(NC(=O)Nc2ccc3c(c2)C(=O)N([C@@H](C)CO)C[C@@H](C)[C@H](CN(C)Cc2ccc(C(F)(F)F)cc2)OCCCC[C@@H](C)O3)cc1	7
Cc1nc(C)c(C(=O)Nc2ncc([N+](=O)[O-])s2)o1	69*
COc1ccc(S(=O)(=O)N2CCCCN3[C@H](CO)[C@H](c4ccc(C#CC(C)C)cc4)[C@H]3C2)cc1	19
C[C@H]1CN([C@@H](C)CO)C(=O)c2ccccc2-c2ccccc2CO[C@H]1CN(C)Cc1ccc(Oc2ccccc2)cc1	59*[25 µM]
Cc1ccc(S(=O)(=O)C=CS(=O)(=O)c2ccc(C)cc2)cc1	101*
O=C(NC1CC1)c1cc2ccccc2o1	-4
C[C@H](CO)N1C[C@H](C)[C@@H](CN(C)CC2CC2)OCCCC[C@H](C)Oc2ccc(NC(=O)CCCCCC(=O)Nc3ccccc3N)cc2C1=O	-23
Cc1noc(C)c1S(=O)(=O)Nc1ccc2c(c1)CC(=O)N([C@@H](C)CO)C[C@@H](C)[C@@H](CN(C)Cc1ccc(Cl)c(Cl)c1)O2	15
O=C(Nc1cccc2cccnc12)c1ccc2c(c1)OCCO2	-40
C[C@@H]1CN(C)C(=O)c2cccc(N)c2O[C@H]1CN(C)S(C)(=O)=O	3
C[C@H]1CN([C@@H](C)CO)C(=O)c2ccccc2-c2ccccc2CO[C@@H]1CN(C)C(=O)c1ccccc1	-5
CC(=O)Cn1c(CN2CCCC2)nc2ccccc2c1=O	0
CC(C)NC(=O)N1Cc2cc(C(=O)NC3CCC3)nc(-c3cccc(-c4cncnc4)c3)c2[C@@H]1CCO	10[25 µM]
CN(C)C(=S)N=c1ssc(=S)n1Cc1ccccc1	44*
C[C@H](CO)N1C[C@H](C)[C@H](CN(C)C(=O)Nc2ccccc2C(F)(F)F)OCc2ccccc2-c2c(n(C)c3ccccc23)C1=O	38[25 µM]
Cc1ccc(-c2cnc3c(c2)C(=O)N([C@H](C)CO)C[C@H](C)[C@H](CN(C)C(=O)CN(C)C)O3)cc1	-6[25 µM]
CO[C@@H]1CN(C)C(=O)c2cc(NC(=O)NC3CCCCC3)ccc2OC[C@H](C)NC[C@@H]1C	-3
SMILES	BL2 CD40 inh
CCCCCCCC/C=C/CCCCCCCC(=O)NC(CO)Cc1ccc(O)cc1 (stereo not drawn)	8[25 µM]
OC(CCN1CCCCC1)c1ccc(-c2ccccc2)cc1 (stereo not drawn)	57*
O=C(C1COc2ccccc2O1)N1CCN(c2nc3ccc([N+](=O)[O-])cc3s2)CC1 (stereo not drawn)	4
CCCCCCCN1N=C(C)C(C(=O)c2ccccc2)C1=O (stereo not drawn)	11
CC(=O)N(C)C[C@H]1Oc2ccccc2C(=O)N(C)C[C@H]1C	-2
Cc1cc(C)nc(NC(N)=NCCc2c[nH]c3ccccc23)n1	66*
CC(=O)c1cc(-c2ccccc2)n(CC(=O)NCc2cccs2)c1C	54*
N#C[C@H]1N[C@H](CO)[C@@H]1c1ccc(C2=CCCCC2)cc1	-26
C[C@@H]1CN(C)C(=O)c2cc(N(C)C)ccc2O[C@@H]1CN(C)C	3
CCC(=O)N[C@@H]1CC[C@H](CC(=O)NCC2CC2)O[C@@H]1CO	-3
O=C(Nc1ccc(C(F)(F)F)cc1)Nc1ccc2c(c1)[C@H]1C[C@H](CC(=O)N3CCc4ccccc4C3)O[C@@H](CO)[C@H]1O2	6[25 µM]
COc1ccccc1Nc1nc(NCc2ccco2)c2ccccc2n1	-21
CC(=O)N(C)c1ccc(NS(=O)(=O)Cc2ccccc2)cc1	8
COCC(=O)Nc1ccc2c(c1)OC[C@@H](C)N(C)C[C@H](C)[C@H](OC)CN(C)C2=O	-5[25 µM]
C=CC(=O)N1C/C(=C/c2ccc(Cl)cc2)C(=O)/C(=C\c2ccc(Cl)cc2)C1	93*
N#C[C@@H]1[C@@H](c2ccc(-c3cccc(F)c3)cc2)[C@H](CO)N1S(=O)(=O)c1cccc(F)c1	20
